According to PubChem BioAssay (NCI):
The panel holds about 83,000 compounds, 20% with a hit somewhere; the sample as a whole holds those more often.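 Values shown are percent growth following 48 h exposure of cells in 96-well plates to a single concentration of compound; below 10 was considered active.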 Values without a mark were called inactive. The source made the active and inactive calls.

The compounds below were run on HL-60(TB) leukemia (assay: NCI-60 one-dose screen, 48 h (100 = growth as untreated, 0 = no growth, -100 = all killed)). Details: 10 µM unless noted.

| Structure (SMILES) | growth |
| --- | --- |
| Cc1cc2c(cc1C)N(C(=O)CCl)CC(=O)N2 | 8.25% (active) |
| C[C@@H](Nc1cc(F)cc(F)c1)c1cc(C(=O)N(C)C)cc2c(=O)cc(N3CCOCC3)oc12 | 40.9% |
| FC(F)c1nc2ccccc2n1-c1nc(N2CCOCC2)nc(N2CCOCC2)n1 | 15.1% |
| COc1ccc(/C=C/C(c2cc(OC)c(OC)c(OC)c2)n2cncn2)cc1O (centres undefined) | -36.3% (active) |
| O=C(Nc1cccc2[nH]c(C(F)(F)F)nc12)c1ccc(F)cc1 | 49.6% |
| O=C(Nc1ccccc1)NS(=O)(=O)c1c[nH]c(=S)[nH]c1=O | 77.8% |
| COc1ccc2[nH]c(O)c(N=NC(=O)c3oc4ccccc4c3C)c2c1 | 53.9% |
| Cc1cc(Nc2nc(-c3cccnc3)nc3ccccc23)n[nH]1 | 53.4% |
| COc1cc(-c2nc3c(c(C)nc4c3nnn4-c3ccccc3)c(=O)o2)cc(OC)c1OC | 105% |
| Cc1ccc2c(c1)C(=O)c1c-2c(OCCCN(C)C)nc2ccccc12 | 35% |
| NC1CCC(Nc2nc(NCc3ccc(-c4ccccc4O)nc3)c3ncn(C4CCCC4)c3n2)CC1 (centres undefined) | -41.8% (active) |
| Cc1csc(Nc2nc(-c3ccccn3)nc(C(Cl)(Cl)Cl)n2)n1 | 77.4% |
| C/C(=C(/c1ccc(O)cc1)c1ccc(OCCN2CCCC2)cc1)c1ccccc1 | 45.1% |
| c1ccc2[nH]c(-c3ccc(Nc4nc(N5CCCCC5)nc(N5CCOCC5)n4)cc3)nc2c1 | -22.7% (active) |
| O=c1oc2ccc3ccccc3c2cc1-c1ccnc2[nH]c(=S)[nH]c(=O)c12 | 87.3% |
| CN1CCN(c2ccc(/C=C/C(=O)c3ccc(O)cc3)cc2)CC1 | 115% |
| NCCNc1ccc2cc(-c3nc4ccccc4[nH]3)c(=O)oc2c1 | 80.1% |
| O=C(N(c1ccccc1)c1ccccc1)n1cc(I)c2nc(Cl)nc(Cl)c21 | 22.9% |
| Cc1cccc2c(N)c3ccccc3nc12 | 9.2% (active) |
| COc1cc(CNS(=O)(=O)c2ccc(C)cc2)ccc1OCc1cn(-c2ccc(Br)cc2)nn1 | 106% |

| Structure (SMILES) | growth |
| --- | --- |
| NC(N)=N/N=C/c1ccccc1 | 99.5% |
| CN1CCN(Cc2ccc(NC(=O)c3cncc(C#Cc4cnc(N)c5ccc(F)cc45)c3)cc2C(F)(F)F)CC1 | -27% (active) |
| CCCCCOc1ccc(/C=N/Nc2cc(C)nc3ccc(Cl)cc23)cc1 | 0.0681% (active) |
| COc1ccc2c(c1)sc1nc(-c3ccccc3)c(-c3cccc4ccccc34)n12 | 6.59% (active) |
| COc1ccc(/C(C)=C(\c2ccc(Cl)cc2)c2ccc(OCCN3CCCCCC3)cc2)cc1 | 25.8% |
| COc1ccc(-c2csc(NC(=O)CSc3nc(C)c(-c4ccccc4)n3Nc3ccccc3)n2)cc1 | 50.3% |
| O=C1N=C(c2c(-c3[nH]c(=O)c4ccc(Br)cc4c3O)c(O)c3ccccc3c2O)C(=O)c2cc(Br)ccc21 | 45.6% |
| Cc1cc2nc(CN)[nH]c2cc1C | 96.6% |
| O=C1/C=C/[C@@H](O)[C@@H]2C[C@@H](O)C[C@H]2/C=C/CCC[C@H](CCc2ccc(NC(=S)Nc3ccc4c(c3)C(=O)OC43c4ccc(O)cc4Oc4cc(O)ccc43)cc2)O1 | 4.65% (active) |
| COc1cc(CNc2ccccc2C(=O)N2CCN(C(=O)c3cc(-c4cc(OC)c(OC)c(OC)c4)n4nc(-c5ccccc5)cc4n3)CC2)cc(OC)c1OC | 34.7% |
| CN(C)[C@@H]1C(=O)C(C(N)=O)=C(O)[C@@]2(O)C(=O)C3=C(O)c4c(O)cc(CN5CCc6ccccc6C5)c(Cl)c4C[C@H]3C[C@@H]12 | -64.8% (active) |
| COc1ccccc1/C=C1\Oc2cc(OCCN3CCC(Cc4ccccc4)CC3)ccc2C1=O | 97.1% |
| COC(=O)C1(C)CCC[C@]2(C)[C@H]3C[C@H]4C(C(C)C)=C[C@]3(CC[C@@H]12)[C@H]1[C@@H]4[C@@H](OCC#CCN2CCOCC2)CC[C@@H]1OCC#CCN1CCOCC1 (some centres undefined) | 88.7% |
| COc1ccc(CN2C(=O)OC(C)(COC(C)=O)C2=O)cc1 (centres undefined) | 101% |
| CSc1ccc(N(C)c2nc(C)nc3c2CCC3)cc1 | -28.3% (active) |
| N=C(N)N=Nc1ccc(NN=C(N)N)cc1 | 101% |
| NS(=O)(=O)c1ccc(C(=O)NN2C(=O)c3ccccc3C2=O)cc1 | 103% |
| CCOC(=O)c1c(-c2ccc(Cl)cc2)c(C#N)c2c(C#N)c(N)nn2c1N | 43.4% |
| O=C1c2ccccc2C2N1CCC1CCc3ccccc3N12 (centres undefined) | 104% |
